An excerpt weighted towards active compounds, which were near 4.1% of everything screened.
hcDAF12 agonist – activators of H. contortus DAF-12 nuclear receptor. activation, % at 6.8 µM. 370,000 compounds, 1.4% hits. HEK293 hcDAF-12 lit1-tk-luc reporter, luminescence; 0% DMSO, 100% Δ7-dafachronic acid. AID 652067;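 active = activation above the mean of all tested compounds plus 3 SD, cut at about 5.5% in these data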;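 note: 100% = response to 3 µM Δ7-dafachronic acid high control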
DAX1 inh-1 – blocks DAX1 repression of SF-1 activated StAR promoter; HEK293T StAR-luciferase reporter, SF-1/DAX-1 repression relief; inhibition, % at 6.8 µM; 370,000 compounds, 1.1% hits; AID 652010;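 active = inhibition above the mean over all tested compounds plus 3 SD, cut at about 3.6% in these data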;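 note: 0% = DAX-1 cells with DMSO and 100% = cells lacking DAX-1 with DMSO; higher inhibition means more luminescence from relief of DAX-1 repression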
ssDAF-12 act – S. stercoralis DAF-12 activation, primary screen | HEK293 ssDAF-12/GRIP1 lit1-tk-luc reporter, luminescence; % of 3 µM dafachronic acid response | AID 652126 | activation, % at 6.8 µM | 370,000 compounds, 1% hits;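 active = activation above the mean over all tested compounds plus 3 SD, cut at about 0.9% in these data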;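 note: 0% = DMSO-only wells and 100% = 3 µM delta7-dafachronic acid wells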
hgDAF12 agonist – activates the H. glycines DAF-12 receptor ligand-binding domain; HEK293 GAL4-hgDAF12 UAS-luciferase reporter, agonist luminescence; normalized to butyrate control; activation, % at 6.8 µM; 370,000 compounds, 1.8% hits; AID 687014;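 active = activation above a cutoff set at the mean of all screened compounds plus 3 SD, cut at about 10% in these data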;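 note: 0% = DMSO wells and 100% = sodium butyrate wells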
PolyA inh – blocks polyadenylation in yeast reporter cells; S. cerevisiae SKY197-pL101 polyadenylation reporter, beta-gal luminescence; efflux-impaired pdr1/pdr3 knockout yeast; score 100 = 6 SD above DMSO; activity score, % at 12 µM; 300,000 compounds, 0.02% hits; AID 1875;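 active = lowest replicate activity score at least 50, where 100 means six control SD above control mean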;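 note: yeast exposed to compound for 9 h at 30 °C; higher score means more reporter readthrough which indicates perturbed polyadenylation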
DAX1 inh-2 – inhibitors of human orphan nuclear receptor DAX1 (NR0B1); P51843; inhibition, % at 6.75 µM; 340,000 compounds, 0.99% hits; AID 504766; HEK293 Gal4-DAX1 luciferase reporter, luminescence;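 active = inhibition above the mean over all tested compounds plus 3 SD, cut at about 4.2% in these data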;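 note: 0% = DAX1-transfected cells with DMSO and 100% = empty-vector control cells with DMSO; inhibition shows as a rise in luminescence from relieved DAX1 repression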
Target sequence (P51843 207-470 limits assumed): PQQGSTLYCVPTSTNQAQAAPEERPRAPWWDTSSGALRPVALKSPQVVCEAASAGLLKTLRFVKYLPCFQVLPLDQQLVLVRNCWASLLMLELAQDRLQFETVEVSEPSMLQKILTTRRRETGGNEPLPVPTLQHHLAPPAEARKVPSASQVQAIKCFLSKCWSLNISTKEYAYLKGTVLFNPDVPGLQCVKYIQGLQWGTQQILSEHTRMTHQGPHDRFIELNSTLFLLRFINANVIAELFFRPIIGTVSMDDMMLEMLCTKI
LXRb hcDAF ctr – LXR-beta agonism as hcDAF-12 counter-screen; shares compounds with hcDAF12 agonist; HEK293 Gal4-LXR tk-luc reporter, luminescence, 24 h; normalized: DMSO 0%, positive control 100%; activation, % at 6.8 µM; 3,400 tested, under 10 active; AID 743027;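 active = mean percent activation of the reporter above a cutoff set as the average over tested compounds plus their standard deviation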
hcDAF12 ag – confirmation of H. contortus DAF-12 agonists. shares compounds with hcDAF12 agonist. HEK293 hcDAF-12 lit1-tk-luc reporter, luminescence; % of Δ7-dafachronic acid response. activation, % at 6.8 µM. 3,400 compounds, 61% hits;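 active = mean activation across triplicate tests above the threshold derived from the earlier primary screen, cut at about 5.5% in these data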;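 note: 0% = DMSO only wells and 100% = 3 µM Δ7-dafachronic acid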
hgDAF12 conf – hgDAF-12 agonism, confirmation assay; shares compounds with hgDAF12 agonist; HEK293 GAL4-hgDAF12 luciferase reporter, agonist mode; percent of butyrate response; activation, % at 6.8 µM; 3,300 compounds, 80% hits;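 active = mean activation over triplicate wells above the hit cutoff derived from the earlier primary screen, cut at about 11% in these data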;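 note: 0% = DMSO low control and 100% = 2 mM sodium butyrate high control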
LXR ag 2 – activates human LXR-beta, counter-screen for DAF-12 agonists; shares compounds with hgDAF12 agonist; HEK293 Gal4-LXR luciferase reporter, 24 h; activation, % at 6.8 µM; 3,300 tested, under 10 active; AID 743051;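 active = mean activation of the triplicate above a set limit carried over from the primary screen, none filed active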
Numbers without * were called inactive; / = no result shown.

SMILES	hcDAF12 agonist	DAX1 inh-1	ssDAF-12 act	hgDAF12 agonist	PolyA inh	DAX1 inh-2	LXRb hcDAF ctr	hcDAF12 ag	hgDAF12 conf	LXR ag 2
CCOC(=O)c1c(C)oc2c1c1c(c3ccccc32)OCN(Cc2cccnc2)C1	/	/	/	/	/	0.3	/	/	/	/
COC(=O)[C@@]12CCCCN1[C@H](c1ccc(-c3ccc4c(c3)OCO4)cc1)[C@H]1C(=O)N(C)C(=O)[C@H]12	-1.5	-0.1	-1.0	-1.2	/	0.1	/	/	/	/
Fc1ccc(-c2csc(Nc3ccccn3)n2)cc1	20.6*	2.3	4.3*	20.4*	7.3	3.4	2.0	15.6*	26.2*	1.0
Cc1ccnc(NC(=O)c2ccc(Br)s2)c1	13.6*	2.5	1.6*	20.1*	-10.1	1.8	1.5	9.3*	16.9*	0.8
Cc1ccc(Nc2nc(-c3ccc(F)cc3)cs2)nc1	17.8*	1.6	2.7*	14.4*	3.6	6.4*	1.1	11.1*	17.8*	0.9
CCc1sc(C(=O)Nc2nccs2)cc1C	6.7*	1.5	0.9*	19.0*	-4.4	2.3	1.4	6.7*	20.9*	0.9
O=C(O)c1cc(N/N=C/c2ccc(-c3ccccc3)cc2)ccc1Cl	10.6*	2.4	1.3*	23.6*	1.3	3.0	1.9	11.6*	25.1*	1.1
O=C(COc1ccccc1F)NNC(=O)c1ccc2c(=O)n3c(nc2c1)CCC3	-1.3	-0.5	-0.5	0.0	26.6	3.7	/	/	/	/
Clc1ccc2nc3c4ccccc4cnn3c2c1	18.4*	3.0	1.1*	19.2*	-36.8	2.5	1.6	17.0*	21.9*	1.2
CCN(CC)C(=O)c1ncn2c1C(=O)NC[C@@H]2C	0.5	-0.2	-1.2	1.1	/	/	/	/	/	/
CCc1ccc(C2=NN(S(C)(=O)=O)C(c3cccs3)C2)cc1 (centres undefined)	11.7*	2.7	2.6*	14.8*	-7.5	1.2	1.3	6.1*	23.0*	1.1
CC(C)OC(=O)c1ccc2nc3ccccc3nc2c1	7.8*	1.8	1.2*	17.3*	3.1	3.2	1.8	8.1*	16.5*	0.8
Cc1cc(C(=O)COC(=O)c2ccc(O)cc2)c(C)n1CC1CCCO1 (centres undefined)	2.4	2.5	-0.4	7.3	5.6	1.2	/	/	/	/
O=C(/C=C\c1ccccc1)Nc1nccs1	8.4*	3.5	0.5	20.4*	-14.7	1.0	2.1	4.8	20.1*	0.9
COc1ccc2nc(-c3ccco3)c(-c3ccco3)nc2c1	-0.2	0.0	-1.4	-2.2	2.7	0.6	/	/	/	/
COc1ccc(-c2csc(Nc3cccc(C)n3)n2)cc1C	6.7*	1.5	-0.2	14.0*	2.7	2.2	1.3	6.0*	16.6*	0.6
COc1ccc(N2CCN(CCCNC(=O)Cn3c(=O)c4cccn4c4cccnc43)CC2)c(OC)c1	1.0	/	-0.9	1.4	/	/	/	/	/	/
Clc1ccc2nc(-c3ccccc3)cn2c1	11.2*	2.5	1.9*	17.8*	-14.9	-1.5	1.8	9.7*	18.1*	1.0
CC(=O)CC[C@H]1CC[C@]2(CCCN(C(=O)C3CCCCC3)C2)O1	-1.4	0.5	-1.1	-0.4	/	/	/	/	/	/
COc1ccc2[nH]c3nc(SC(C)C)nnc3c2c1	13.7*	3.9*	1.5*	20.7*	-17.2	1.1	1.6	9.1*	9.4	0.6
N#Cc1cccc(-c2ccccc2C(=O)NC2CCCCN(Cc3ccc(Cl)cc3)C2=O)c1 (centres undefined)	-2.9	-1.4	-2.1	0.2	/	/	/	/	/	/
CC(C)n1c(NCc2nc3ccccc3n2C)nc2ccccc21	0.2	-0.1	-0.3	0.6	11.0	0.8	/	/	/	/
